Inconclusive results are not listed. Activity calls are given as the source filed them. How the source made its calls, unless noted: active means hit-call score of the fitted dose curve at least 0.9, where 1 is the maximum; inactive means score below 0.9.
Experiments:
[1] = CCTE_Mundy_HCI_Cortical_Synap_Neur_Matur_NeuriteLength: CCTE's Synaptogenesis and Neurite Maturation Assay in rat cortical cells for Neurite Length, Mundy Lab (AID 2284214)
How it was run: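 Rat primary cortical cultures, AraC added DIV 5, dosed DIV 7 through DIV 12 […]. Fixed, MAP2/synaptophysin immunostained with Hoechst; neurite length by high-content imaging, fitted in positive direction versus DMSO.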

[2] = CCTE_Mundy_HCI_Cortical_Synap_Neur_Matur_NeuriteSpotCountPerNeuron: CCTE's Synaptogenesis and Neurite Maturation Assay in rat cortical cells for Neurite Spot Count per Neuron Count, Mundy Lab (AID 2284215)
How it was run: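 Developing rat cortical neurons, with glia suppressed by AraC, are exposed to chemicals from DIV 7 to DIV 12. Automated fluorescence imaging of MAP2-labelled neurites and synaptophysin puncta yields a count per neuron, normalised against DMSO wells.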

[3] = CCTE_Mundy_HCI_Cortical_Synap_Neur_Matur_SynapseCount: CCTE's Synaptogenesis and Neurite Maturation Assay in rat cortical cells for Synapse Count, Mundy Lab (AID 2284218)
How it was run: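 Rat primary cortical cultures, AraC at DIV 5, chemical dosing DIV 7 to DIV 12 (288.33 h). Fixed cells stained for MAP2, synaptophysin and Hoechst; synapses per neuron counted by high-content imaging, loss of signal versus DMSO.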

[4] = CCTE_Mundy_HCI_Cortical_Synap_Neur_Matur_CellBodySpotCount: CCTE's Synaptogenesis and Neurite Maturation Assay in rat cortical cells for Cell Body Spot Count, Mundy Lab (AID 2284223)
How it was run: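 Chemicals were applied to AraC-treated rat primary cortical cells at DIV 7 and measured at DIV 12. Fixed cells were labelled for MAP2, synaptophysin and nuclei, and high-content imaging gave cell body synaptophysin spot counts per neuron relative to DMSO.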

[5] = CCTE_Mundy_HCI_hNP1_Pro_ResponderAvgInten: CCTE's Proliferation Assay in human neuroprogenitor cells, Mundy Lab (AID 2284224; active means hit-call score of the fitted dose curve at least 0.9, where 1 is the maximum)
How it was run: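 Proliferation was scored as BrdU labelling intensity in human neural progenitors derived from WA09 embryonic cells, measured 26.25 hours after chemical dosing. Activity was fitted relative to DMSO.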

[6] = UKN2_HCS_IMR90_cell_viability: Viability Assessment in the University of Konstanz (UKN) Leist Lab Neural Crest Cell Migration Assay in human induced IMR90 Pluripotent Stem Cells (UKN2) (AID 2284233);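 further: viability of neural crest cells differentiated from IMR90 iPSC measured by calcein-AM fluorescence imaging; cells exposed to compound for 24 h after a 24 h migration phase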
How it was run: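 Human IMR90-derived neural crest cells were allowed to migrate for 24 h into a cell-free zone, then exposed to test chemicals for 24 h. Calcein-AM and Hoechst staining with high-content imaging gave viability, analysed against DMSO baseline.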

[7] = CCTE_Mundy_HCI_Cortical_NOG_NeuronCount: CCTE's Neurite Outgrowth Assay in rat cortical cells for Neuron Count, Mundy Lab (AID 2284236; active means hit-call score of the fitted dose curve at least 0.9, where 1 is the maximum;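 further: neurons counted by imaging betaIII-tubulin and Hoechst stained cortical cells; cells exposed to compound for about 48 hours before fixation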)
How it was run: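 Read-out: neuron number by high-content imaging of betaIII-tubulin (Alexa Fluor-488) and Hoechst-labelled rat primary cortical cells.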

[8] = CCTE_Mundy_HCI_Cortical_NOG_BPCount: CCTE's Neurite Outgrowth Assay in rat cortical cells for Branch Point Count, Mundy Lab (AID 2284237)
How it was run: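 Measured 50.33 h after dosing, this morphology endpoint uses rat primary cortical cultures labelled for betaIII-tubulin. Branch points are quantified by high-content imaging, with DMSO as negative control and baseline.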

[9] = CCTE_Mundy_HCI_hNP1_Casp3_7: CCTE's Caspase-Glo 3/7 Assay in human neuroprogenitor cells for Apoptosis, Mundy Lab (AID 2284240)
How it was run: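 Apoptosis is scored by activated caspase-3/7 luminescence in WA09-derived neural progenitor cells, measured 26.5 h after chemical dosing. Values represent gain of signal relative to DMSO vehicle.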

[10] = CCTE_Mundy_HCI_hNP1_CellTiter: CCTE's Cell Titer-Glo 2 Assay in human neuroprogenitor cells for Viability, Mundy Lab (AID 2284241; active means hit-call score of the fitted dose curve at least 0.9, where 1 is the maximum)
How it was run: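 Human neural progenitor cells (hNP1, WA09-derived) were plated on poly-L-ornithine/laminin and grown 40 to 44 hours at 37 °C, 5% CO2 before chemical addition. Twenty-four hours later, ATP was measured by CellTiter-Glo luminescence; loss of signal versus DMSO indicates reduced viability.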

[11] = IUF_NPC2c_oligodendrocyte_migration_120hr: Leibniz Research Institute for Environmental Medicine (IUF) 120-hour Neural Progenitor Cell Migration Assay for Oligodendrocyte Migration (NPC2c) (AID 2284297);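 further: O4-positive oligodendrocyte migration distance divided by radial glia migration distance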
How it was run: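 Using fetal brain neural progenitor spheres differentiating in N2 medium at 37C, compounds were present for 120 h. Oligodendrocyte migration distance, normalized to radial glia migration, was measured from imaged O4 staining.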

[12] = IUF_NPC2a_radial_glia_migration_120hr: Leibniz Research Institute for Environmental Medicine (IUF) 120-hour Neural Progenitor Cell Migration Assay for Radial Glia Migration (NPC2a) (AID 2284298)
How it was run: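 Exposure of 0.3 mm primary hNPC spheres runs day 0 to 120 h with a half-volume medium change at day 3. Fixed cells get Hoechst staining; high-content analysis of nuclear positions yields radial glia migration distance per well, compared against DMSO controls.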

[13] = IUF_NPC2b_neuronal_migration_120hr: Leibniz Research Institute for Environmental Medicine (IUF) 120-hour Neural Progenitor Cell Migration Assay for Neuron Migration (NPC2b) (AID 2284300)
How it was run: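 Fetal human NPC spheres migrate on PDL/laminin during 120 h compound treatment; neuronal migration distance, glia-normalized, scored versus DMSO control.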

[14] = IUF_NPC3_neuronal_differentiation_120hr: Leibniz Research Institute for Environmental Medicine (IUF) 120-hour Neuronal Differentiation Assay (NPC3) (AID 2284301)
How it was run: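 Single 0.3 mm neurospheres from human fetal cortex were plated in differentiation medium containing test compound. Medium was half-replaced on day 3. After 120 h cells were fixed, immunostained and imaged, and neuronal fraction was scored against DMSO control.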

[15] = IUF_NPC4_neurite_length_120hr: Leibniz Research Institute for Environmental Medicine (IUF) 120-hour Neuronal Morphology Assay for Neurite Length (NPC4) (AID 2284302)
How it was run: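 Read-out is mean neurite length in µm of TUBB3-positive neurons, skeletonized from high-content fluorescence images after 120 h. Single 0.3 mm primary human neural progenitor spheres differentiated on poly-D-lysine/laminin under continuous compound exposure; DMSO was baseline.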

[16] = IUF_NPC4_neurite_area_120hr: Leibniz Research Institute for Environmental Medicine (IUF) 120-hour Neuronal Morphology Assay for Neurite Area (NPC4) (AID 2284305; active means hit-call score of the fitted dose curve at least 0.9, where 1 is the maximum)
How it was run: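 Neurite area is read out as the mean pixel area, excluding nuclei, of skeletonized TUBB3-positive neurons imaged after 120 h. Primary human neural progenitor spheres differentiated on poly-D-lysine/laminin with compound present from day 0. Activity was referenced to DMSO controls.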

[17] = IUF_NPC2-5_cytotoxicity_72hr: Cytotoxicity Assessment at 72 hours in the Leibniz Research Institute for Environmental Medicine (IUF) Neural Progenitor Cell Migration and Differentiation Assay for Cytotoxicity (NPC2-5) (AID 2284306; active means hit-call score of the fitted dose curve at least 0.9, where 1 is the maximum;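 further: LDH release into supernatant measured by resorufin fluorescence marking membrane damage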)
How it was run: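 Membrane integrity loss was scored from fluorescence (RFU) of resorufin generated by LDH in culture supernatant, 72 h after dosing. Differentiating human progenitor spheres received seven serial compound concentrations alongside a solvent control.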

[18] = IUF_NPC2-5_cytotoxicity_120hr: Cytotoxicity Assessment at 120 hours in the Leibniz Research Institute for Environmental Medicine (IUF) Neural Progenitor Cell Migration and Differentiation Assay (NPC2-5) (AID 2284307; active means hit-call score of the fitted dose curve at least 0.9, where 1 is the maximum)
How it was run: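 Membrane-integrity loss is quantified by LDH in supernatant after five days of exposure of migrating, differentiating human fetal NPC spheres; seven serially diluted concentrations are tested with DMSO kept at or below 0.1%.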

[19] = IUF_NPC2-5_cell_number_120hr: Cell Number Assessment at 120 hours in the Leibniz Research Institute for Environmental Medicine (IUF) Neural Progenitor Cell Migration and Differentiation Assay (NPC2-5) (AID 2284308);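 further: count of Hoechst-stained nuclei in migration zone around plated human neural progenitor spheres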
How it was run: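 Seven-point serial dilutions plus solvent control were applied to plated 0.3 mm hNPC spheres at differentiation start, with medium half-replaced at day 3. Nuclei positive for Hoechst in the migration zone were enumerated at 120 h.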

[20] = IUF_NPC2-5_viability_120hr: Viability Assessment at 120 hours in the Leibniz Research Institute for Environmental Medicine (IUF) Neural Progenitor Cell Migration and Differentiation Assay (NPC2-5) (AID 2284312)
How it was run: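 Alamar blue resorufin fluorescence read after 5 days of differentiation, with compound present from day 0 and replenished at day 3. Primary hNPC spheres on laminin-coated plates, 37C; seven concentrations plus solvent control, fitted against DMSO.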

[21] = CCTE_Mundy_HCI_iCellGluta_NOG_NeuriteLength: CCTE's Neurite Outgrowth Assay in iCellGluta cells for Neurite Length, Mundy Lab (AID 2284318; active means hit-call score of the fitted dose curve at least 0.9, where 1 is the maximum)
How it was run: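 Automated high-content imaging of betaIII-tubulin (Alexa Fluor-488) and Hoechst-stained cells gave neurite length, normalized to the DMSO baseline.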

[22] = IUF_NPC1_cytotoxicity_72hr: Cytotoxicity Assessment at 72 hours in the Leibniz Research Institute for Environmental Medicine (IUF) Neural Progenitor Cell Proliferation Assay (NPC1) (AID 2284332; active means hit-call score of the fitted dose curve at least 0.9, where 1 is the maximum;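 further: rising LDH signal means more cytotoxicity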)
How it was run: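 Human fetal neural progenitor spheres (0.3 mm) in EGF/FGF proliferation medium, 37C, exposed 72 h without renewal. LDH release in supernatant read by resorufin fluorescence; gain of signal scored relative to dynamic range.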

[23] = CCTE_Mundy_HCI_iCellGluta_NOG_NeuronCount: CCTE's Neurite Outgrowth Assay in iCellGluta cells for Neuron Count, Mundy Lab (AID 2284340; active means hit-call score of the fitted dose curve at least 0.9, where 1 is the maximum;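 further: cells fixed about 48 h after compound addition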)
How it was run: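 Neuron count read by automated high-content imaging of Hoechst 33342 and betaIII-tubulin/Alexa Fluor-488 labelling in human iPSC glutamatergic neurons. Activity fitted relative to DMSO.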

Measured: outcome

CC(C)c1nn(C(=O)NC(C)(C)C)c(=O)n1N
inactive: [1] | [2] | [3] | [4] | [5] | [6] | [7] | [8] | [9] | [10] | [11] | [12] | [13] | [14] | [15] | [16] | [17] | [18] | [19] | [20] | [21] | [22] | [23]

— PubChem BioAssay (EPA / NIEHS)
